Measurements reported in PubChem BioAssay.
For some assays here: Potency and affinity values are given separately. Activity calls are given as the source filed them. Unless noted, the rule behind the calls is not given here.

Tests used:
[1] = antimalarial activity against Dd2 strain (AID 2302;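 active = growth inhibition above 50% at the single 2 µM test dose, taken to imply half-maximal potency below 2 µM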;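 note: 0% = DMSO untreated growth and 100% = chloroquine plus artemisinin killed control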); details: P. falciparum Dd2 in RBCs, LDH growth readout, 72 h; at 2 µM; stronger effect = higher value
[2] = human hepatoma cell viability loss – ATP luminescence, cytotoxicity control for P. falciparum antimalarial project, primary screen (AID 2303;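 active = inhibition above 50%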;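 note: 0% = DMSO wells and 100% = digitonin-killed cells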); details: HepG2 viability, 24-48 h, at 10 µM, stronger effect = higher value
[3] = biological target: L-lactate dehydrogenase (Plasmodium falciparum (isolate CDC / Honduras)) (UniProt Q27743); assay: PfLDH activity inhibition – cell lysate, 3D7 strain, counter-screen for P. falciparum growth inhibition project (AID 2304);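 note: 0% = vehicle and 100% = reference inhibitor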; details: P. falciparum 3D7 crude extract, LDH APAD/NBT absorbance; at 2 µM; stronger effect = higher value
Sequence of L-lactate dehydrogenase (Plasmodium falciparum (isolate CDC / Honduras)) (Q27743 whole entry, looked up): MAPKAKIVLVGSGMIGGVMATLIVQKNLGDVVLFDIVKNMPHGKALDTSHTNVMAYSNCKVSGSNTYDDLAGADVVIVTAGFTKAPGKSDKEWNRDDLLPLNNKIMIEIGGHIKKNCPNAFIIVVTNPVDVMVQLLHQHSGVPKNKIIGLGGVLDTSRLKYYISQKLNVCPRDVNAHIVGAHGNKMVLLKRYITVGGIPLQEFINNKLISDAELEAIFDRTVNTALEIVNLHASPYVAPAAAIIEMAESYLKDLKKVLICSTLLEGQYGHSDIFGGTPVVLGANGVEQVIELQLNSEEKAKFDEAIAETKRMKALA

[4] = inhibition of 3D7 malaria parasite growth – strain 3D7 (AID 2306);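 note: 0% = DMSO wells and 100% = chloroquine plus artemisinin control wells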; details: P. falciparum 3D7 erythrocytic growth, LDH absorbance, 72 h; at 2 µM; stronger effect = higher value
[5] = biological target: Calcium-dependent protein kinase 1 (Plasmodium falciparum (isolate 3D7)) (UniProt P62344); assay: PfCDPK1 kinase inhibitors, biochemical, TCAMS library (AID 1159585; cut-off not given, nearly all actives have IC50 up to about 0.98 µM;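 note: inhibitors leave more ATP so luminescence rises with inhibition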); details: recombinant PfCDPK1, Kinase-Glo ATP depletion luminescence
Sequence of Calcium-dependent protein kinase 1 (Plasmodium falciparum (isolate 3D7)) (P62344 whole entry, looked up): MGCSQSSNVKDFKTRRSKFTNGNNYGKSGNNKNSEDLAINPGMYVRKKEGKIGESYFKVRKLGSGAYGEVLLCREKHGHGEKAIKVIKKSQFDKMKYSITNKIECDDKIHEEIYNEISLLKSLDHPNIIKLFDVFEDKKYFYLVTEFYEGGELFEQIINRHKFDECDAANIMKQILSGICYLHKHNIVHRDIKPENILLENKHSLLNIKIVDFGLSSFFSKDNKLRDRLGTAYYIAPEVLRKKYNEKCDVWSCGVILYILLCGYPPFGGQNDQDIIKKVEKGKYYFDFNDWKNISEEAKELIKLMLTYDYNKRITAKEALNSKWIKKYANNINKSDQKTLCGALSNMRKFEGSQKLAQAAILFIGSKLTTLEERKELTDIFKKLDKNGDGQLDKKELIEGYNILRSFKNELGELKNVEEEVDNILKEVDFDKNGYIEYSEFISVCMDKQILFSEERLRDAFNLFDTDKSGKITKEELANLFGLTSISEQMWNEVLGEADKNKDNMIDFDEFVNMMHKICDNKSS

[6] = biological target: Plasmodium falciparum protein kinase 6 (PK6, PF3D7_1337100) (UniProt Q8IDW1); assay: PfPK6 kinase inhibitors, biochemical, TCAMS library (AID 1159586); details: recombinant PfPK6, Kinase-Glo ATP depletion luminescence
Sequence of Plasmodium falciparum protein kinase 6 (PK6, PF3D7_1337100) (Q8IDW1 1-305): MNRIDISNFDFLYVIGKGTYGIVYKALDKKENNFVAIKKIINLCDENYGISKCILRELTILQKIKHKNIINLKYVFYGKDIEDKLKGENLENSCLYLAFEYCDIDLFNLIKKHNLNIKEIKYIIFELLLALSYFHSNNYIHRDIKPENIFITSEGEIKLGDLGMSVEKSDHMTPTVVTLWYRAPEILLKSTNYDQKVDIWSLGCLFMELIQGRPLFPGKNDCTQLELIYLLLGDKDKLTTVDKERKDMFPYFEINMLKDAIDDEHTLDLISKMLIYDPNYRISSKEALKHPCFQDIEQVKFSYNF

[7] = biological target: Protein kinase 7 (PK7), Plasmodium falciparum 3D7 (PF3D7_0213400) (UniProt Q7YTF7); assay: inhibition of Plasmodium PK7 catalytic activity – biochemical, TCAMS antimalarial set, Kinase-Glo luminescence (AID 1159587); details: recombinant PfPK7, Kinase-Glo ATP depletion luminescence
Sequence of Protein kinase 7 (PK7), Plasmodium falciparum 3D7 (PF3D7_0213400) (Q7YTF7 1-343): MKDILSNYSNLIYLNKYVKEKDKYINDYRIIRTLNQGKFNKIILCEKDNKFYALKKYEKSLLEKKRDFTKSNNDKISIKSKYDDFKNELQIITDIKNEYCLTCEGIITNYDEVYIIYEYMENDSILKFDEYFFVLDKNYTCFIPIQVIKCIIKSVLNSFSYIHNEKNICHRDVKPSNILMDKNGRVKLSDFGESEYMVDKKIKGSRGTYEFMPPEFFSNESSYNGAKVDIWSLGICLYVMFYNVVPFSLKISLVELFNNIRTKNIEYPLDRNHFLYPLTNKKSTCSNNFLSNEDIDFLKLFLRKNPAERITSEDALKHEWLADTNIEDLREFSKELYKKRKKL

[8] = biological target: Calcium-dependent protein kinase 4 (Plasmodium falciparum (isolate 3D7)) (UniProt Q8IBS5); assay: PfCDPK4 kinase inhibitors, biochemical, TCAMS library (AID 1159588; cut-off not given, nearly all actives have IC50 up to about 0.91 µM); details: recombinant PfCDPK4, Kinase-Glo ATP depletion luminescence
Sequence of Calcium-dependent protein kinase 4 (Plasmodium falciparum (isolate 3D7)) (Q8IBS5 whole entry, looked up): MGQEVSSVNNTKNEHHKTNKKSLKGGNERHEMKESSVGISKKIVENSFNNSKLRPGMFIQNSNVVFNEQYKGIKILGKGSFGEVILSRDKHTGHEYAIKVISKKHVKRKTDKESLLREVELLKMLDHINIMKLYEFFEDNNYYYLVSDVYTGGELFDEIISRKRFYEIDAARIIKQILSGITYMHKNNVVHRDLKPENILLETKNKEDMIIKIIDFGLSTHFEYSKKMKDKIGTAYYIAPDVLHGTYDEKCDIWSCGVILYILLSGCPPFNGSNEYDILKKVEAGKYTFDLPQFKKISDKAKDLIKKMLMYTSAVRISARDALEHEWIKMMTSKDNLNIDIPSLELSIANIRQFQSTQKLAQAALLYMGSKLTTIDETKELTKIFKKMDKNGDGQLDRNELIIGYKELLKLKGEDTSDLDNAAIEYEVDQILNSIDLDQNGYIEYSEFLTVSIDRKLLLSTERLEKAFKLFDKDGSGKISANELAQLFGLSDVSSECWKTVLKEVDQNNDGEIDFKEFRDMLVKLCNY

CC[C@H](C)CNC(=O)c1ccnc(-c2cccc(CN3CCC(N4CCCC4)CC3)c2)c1
active: growth inhibition [4] 97%
inactive: growth inhibition [1] 12% | inhibition [2] -8% | inhibition [3] -2% | outcome [5] | outcome [6] | outcome [7] | outcome [8]

Oc1cc(Nc2ccnc3cc(-c4cccc(CN5CCCCC5)c4)ccc23)c(F)cc1Cl
inactive: inhibition [2] 21% | inhibition [3] -3% | outcome [5] | outcome [6] | outcome [7] | outcome [8]
active: growth inhibition [1] 101% | growth inhibition [4] 101%

CC(C)(C)c1ccccc1SC1=C(O)CC2(CCNCC2)OC1=O
active: growth inhibition [4] 99%
inactive: growth inhibition [1] -4% | inhibition [2] 0% | inhibition [3] 2% | outcome [5] | outcome [6] | outcome [7] | outcome [8]

c1cc(CN2CCCCC2)cc(-c2csc(-c3nc4ccccc4[nH]3)c2)c1
active: growth inhibition [4] 90%
inactive: growth inhibition [1] 16% | inhibition [2] 26% | inhibition [3] 4% | outcome [5] | outcome [6] | outcome [7] | outcome [8]

CC(CN1CCN(C)CC1)C(=O)Nc1cccc(-c2cccc(-c3nc4ccc(F)cc4[nH]3)c2)c1 (stereo not given)
active: growth inhibition [1] 78% | growth inhibition [4] 101%
inactive: inhibition [2] 23% | inhibition [3] -2% | outcome [5] | outcome [6] | outcome [7] | outcome [8]

Cc1cc(N[C@@H](CC(C)C)C(=O)Nc2ccccc2)nc(NCCc2ccccc2)n1
inactive: inhibition [2] -4% | inhibition [3] -1% | outcome [5] | outcome [6] | outcome [7] | outcome [8]
active: growth inhibition [1] 87% | growth inhibition [4] 100%

CCN(c1ccc(F)cc1)S(=O)(=O)c1cc(Br)cc2c1N(C(=O)C1CC1)CC2
active: growth inhibition [1] 79% | growth inhibition [4] 88%
inactive: inhibition [2] -16% | inhibition [3] 7% | outcome [5] | outcome [6] | outcome [7] | outcome [8]

COc1ccc2c(NN=Cc3cccc(Cl)c3)cc(C)nc2c1
inactive: inhibition [2] 3% | inhibition [3] 3% | outcome [5] | outcome [6] | outcome [7] | outcome [8]
active: growth inhibition [1] 99% | growth inhibition [4] 103%

CO/C(=C\C=C\c1cc2cc(Cl)ccc2[nH]1)C(=O)NCCCN1CCN(c2cc(Cl)ccc2OC)CC1
active: growth inhibition [4] 97%
inactive: growth inhibition [1] 21% | inhibition [2] 41% | inhibition [3] -2% | outcome [5] | outcome [6] | outcome [7] | outcome [8]

CC(C)C[C@@H](/C=N/N1CCNC1=O)NC(=O)[C@H](CC(C)C)NC(=O)c1ccc(OCCN2CCOCC2)cc1
active: growth inhibition [1] 89% | growth inhibition [4] 97%
inactive: inhibition [2] 21% | inhibition [3] -4% | outcome [5] | outcome [6] | outcome [7] | outcome [8]

Cc1cc(NCC(c2ccccc2)c2ccccc2)nc(NCc2ccc(C(F)(F)F)cc2)n1
inactive: inhibition [2] 29% | inhibition [3] 2% | outcome [5] | outcome [6] | outcome [7] | outcome [8]
active: growth inhibition [1] 79% | growth inhibition [4] 102%

COc1ccc2nccc([C@@H](O)CN3CC[C@H](NCc4ccc5c(n4)NC(=O)CS5)[C@H](F)C3)c2c1
inactive: inhibition [2] 5% | inhibition [3] 0% | outcome [5] | outcome [6] | outcome [7] | outcome [8]
active: growth inhibition [1] 88% | growth inhibition [4] 89%

NC1CCN(c2nc(NCCCc3ccc(O)cc3)nc(NCc3cccc4ccccc34)n2)CC1
inactive: growth inhibition [1] 2% | inhibition [2] 12% | inhibition [3] 6% | outcome [5] | outcome [6] | outcome [7] | outcome [8]
active: growth inhibition [4] 102%

c1ccc(CCNCc2ccc(-c3ccc(CNc4ccc5ncccc5c4)cc3)cc2)cc1
active: growth inhibition [4] 96%
inactive: growth inhibition [1] 27% | inhibition [2] 36% | inhibition [3] -1% | outcome [5] | outcome [6] | outcome [7] | outcome [8]

Cc1cccc2c(C(=O)NC3CCN(Cc4ccccc4)CC3)cc(-c3cccnc3)nc12
inactive: growth inhibition [1] 10% | inhibition [2] 12% | inhibition [3] -2% | outcome [5] | outcome [6] | outcome [7] | outcome [8]
active: growth inhibition [4] 81%

O=C(Nc1cccc(OCCN2CCCC2)c1)Nc1ccc(Cl)c(Cl)c1
inactive: growth inhibition [1] 22% | inhibition [2] 3% | inhibition [3] -5% | outcome [5] | outcome [6] | outcome [7] | outcome [8]
active: growth inhibition [4] 98%

O=C(/C=C/c1ccc(Cl)cc1Cl)N1CCC(CCN2CCC(c3c[nH]c4ccccc34)CC2)CC1
active: inhibition [2] 94% | growth inhibition [4] 98%
inactive: growth inhibition [1] 37% | inhibition [3] -6% | outcome [5] | outcome [6] | outcome [7] | outcome [8]

CCN(CC)CCCNc1c2ccccc2nc2ccccc12
inactive: growth inhibition [1] 0% | inhibition [2] 17% | inhibition [3] -1% | outcome [5] | outcome [6] | outcome [7] | outcome [8]
active: growth inhibition [4] 100%

CCN(CC)CCN(CCCc1ccc(-c2ccc(C(F)(F)F)cc2)cc1)C(=O)Cn1c(CCc2cccc(F)c2F)nc(=O)c2c1CCC2
inactive: growth inhibition [1] 27% | inhibition [2] 38% | inhibition [3] -2% | outcome [5] | outcome [6] | outcome [7] | outcome [8]
active: growth inhibition [4] 92%

CCCCn1c(-c2ccco2)nc2c(c(=O)c3ccccc3n2C)c1=O
active: growth inhibition [1] 64% | growth inhibition [4] 87%
inactive: inhibition [2] 11% | inhibition [3] -2% | outcome [5] | outcome [6] | outcome [7] | outcome [8]

Cc1ccc2nc(C)cc(NN=Cc3cccc(Cl)c3)c2c1
inactive: inhibition [2] 12% | inhibition [3] 2% | outcome [5] | outcome [6] | outcome [7] | outcome [8]
active: growth inhibition [1] 98% | growth inhibition [4] 102%

COc1cccc(-c2cnc(-c3ccncc3)nc2C2CCN(Cc3ccc(NC(C)=O)cc3)CC2)c1
inactive: growth inhibition [1] -3% | inhibition [2] 17% | inhibition [3] 0% | outcome [5] | outcome [6] | outcome [7] | outcome [8]
active: growth inhibition [4] 89%

O=[N+]([O-])c1ccc(N2CCCN(C(=S)Nc3ccc(F)cc3Br)CC2)nc1
inactive: inhibition [2] 4% | inhibition [3] -3% | outcome [5] | outcome [6] | outcome [7] | outcome [8]
active: growth inhibition [1] 99% | growth inhibition [4] 100%

Cc1cccc2[nH]c(-c3cccc(-c4cccc(NC(=O)c5ccc(=O)[nH]n5)c4)c3)nc12
inactive: growth inhibition [1] 32% | inhibition [2] 10% | inhibition [3] -1% | outcome [5] | outcome [6] | outcome [7] | outcome [8]
active: growth inhibition [4] 101%

O=C(/C=C/c1ccc(Cl)c(Cl)c1)NC1CCC(CN2CCC(c3nc4ccccc4n3CCCO)CC2)CC1 (stereo not given)
inactive: growth inhibition [1] 28% | inhibition [2] 28% | inhibition [3] -5% | outcome [5] | outcome [6] | outcome [7] | outcome [8]
active: growth inhibition [4] 99%

CCCN(CCC)CCCN(CCCN(CCC)CCC)c1cc(C)nc(Nc2ccc(Cl)cc2)n1
inactive: inhibition [2] 34% | inhibition [3] -6% | outcome [5] | outcome [6] | outcome [7] | outcome [8]
active: growth inhibition [1] 101% | growth inhibition [4] 101%

CCC1(CC)CN(c2ccccc2)c2ccc(O)cc2S(=O)(=O)C1CC(C)C (stereo not given)
inactive: inhibition [2] -7% | inhibition [3] 2% | outcome [5] | outcome [6] | outcome [7] | outcome [8]
active: growth inhibition [1] 89% | growth inhibition [4] 96%

OC(c1n[nH]c(=S)n1-c1ccccc1)C(O)c1n[nH]c(=S)n1-c1ccccc1 (stereo not given)
active: growth inhibition [1] 89% | growth inhibition [4] 92%
inactive: inhibition [2] 18% | inhibition [3] 4% | outcome [5] | outcome [6] | outcome [7] | outcome [8]

NC(N)=Nc1ccc(CCc2ccc(N=C(N)N)cc2)cc1
active: growth inhibition [1] 95% | inhibition [2] 57% | growth inhibition [4] 96%
inactive: inhibition [3] -1% | outcome [5] | outcome [6] | outcome [7] | outcome [8]

CC(=O)c1c(C)[nH]c(C(=O)Nc2ccc(-c3nc4ccc(C)cc4s3)cc2)c1C
inactive: growth inhibition [1] 40% | inhibition [2] 11% | inhibition [3] -2% | outcome [5] | outcome [6] | outcome [7] | outcome [8]
active: growth inhibition [4] 92%

Cc1ccc(NC(=O)NC2CCN(c3ccnc4ccccc34)CC2)cc1
active: growth inhibition [1] 52% | growth inhibition [4] 97%
inactive: inhibition [2] 21% | inhibition [3] -6% | outcome [5] | outcome [6] | outcome [7] | outcome [8]

c1cncc(CNc2ncc(-c3ccsc3)c(-c3nccs3)n2)c1
active: growth inhibition [1] 63% | growth inhibition [4] 81%
inactive: inhibition [2] -6% | inhibition [3] 2% | outcome [5] | outcome [6] | outcome [7] | outcome [8]

O=C(Nc1cccc(-c2cccc(-c3nc4ccc(C(F)(F)F)cc4[nH]3)c2)c1)Nc1ccc(F)c(F)c1F
active: growth inhibition [1] 100% | inhibition [2] 71% | growth inhibition [4] 99%
inactive: inhibition [3] 6% | outcome [5] | outcome [6] | outcome [7] | outcome [8]

O=C(/C=C/c1ccc(Cl)c(Cl)c1)NCCCCCN1CCCC(C(=O)Nc2cccc(Cl)c2)C1 (stereo not given)
inactive: growth inhibition [1] 2% | inhibition [2] 41% | inhibition [3] -2% | outcome [5] | outcome [6] | outcome [7] | outcome [8]
active: growth inhibition [4] 99%

O=C(/C=C/c1ccc([N+](=O)[O-])cc1)N1CCC(NS(=O)(=O)c2ccc(Br)cc2)CC1
active: growth inhibition [4] 93%
inactive: growth inhibition [1] 5% | inhibition [2] 0% | inhibition [3] -4% | outcome [5] | outcome [6] | outcome [7] | outcome [8]

Cc1noc(NC(=O)c2sc3ccccc3c2O)c1C
active: growth inhibition [1] 50% | growth inhibition [4] 90%
inactive: inhibition [2] -12% | inhibition [3] 0% | outcome [5] | outcome [6] | outcome [7] | outcome [8]

COc1ccc(-c2cn3c(C(=O)Nc4ccccc4Cl)c(-c4ccccc4)c4c3n2CCCC4)cc1
active: growth inhibition [4] 100%
inactive: growth inhibition [1] 1% | inhibition [2] 7% | inhibition [3] -4% | outcome [5] | outcome [6] | outcome [7] | outcome [8]

Cc1nnc2c(NC(=O)NC3CCCC3)cc3cc(-c4ccc(CN(C)C)cc4)ccc3n12
inactive: growth inhibition [1] 37% | inhibition [3] -2% | outcome [5] | outcome [6] | outcome [7] | outcome [8]
active: inhibition [2] 100% | growth inhibition [4] 100%

CCCCCN1CCC(NC(=O)c2ccc(C(=O)Nc3ccc(C(C)C)cc3)cc2)C1 (stereo not given)
inactive: growth inhibition [1] 17% | inhibition [2] 38% | inhibition [3] 2% | outcome [5] | outcome [6] | outcome [7] | outcome [8]
active: growth inhibition [4] 95%

CCn1c(Sc2ccc(C#N)c([N+](=O)[O-])c2)nnc1-c1ccc(OC)cc1
inactive: inhibition [2] -8% | inhibition [3] 2% | outcome [5] | outcome [6] | outcome [7] | outcome [8]
active: growth inhibition [1] 94% | growth inhibition [4] 98%
